# MITF primary = human MITF inhibition, primary screen; O75030; actives 0.91% (n = 650,000); inhibition, % at 2.6 µM; AlphaScreen MITF homodimerization, bead proximity signal; AID 1259374; in the data active = inhibition above about 50%
# GPR151 activ = human GPR151 activation. AID 1508602. PathHunter beta-arrestin GPR151 cells, luminescence. actives 1% (n = 650,000). activation, % at 11.2 µM. Q8TDV0; in the data active = activation above about 4.9%
# Target sequence (Q8TDV0 whole entry, looked up): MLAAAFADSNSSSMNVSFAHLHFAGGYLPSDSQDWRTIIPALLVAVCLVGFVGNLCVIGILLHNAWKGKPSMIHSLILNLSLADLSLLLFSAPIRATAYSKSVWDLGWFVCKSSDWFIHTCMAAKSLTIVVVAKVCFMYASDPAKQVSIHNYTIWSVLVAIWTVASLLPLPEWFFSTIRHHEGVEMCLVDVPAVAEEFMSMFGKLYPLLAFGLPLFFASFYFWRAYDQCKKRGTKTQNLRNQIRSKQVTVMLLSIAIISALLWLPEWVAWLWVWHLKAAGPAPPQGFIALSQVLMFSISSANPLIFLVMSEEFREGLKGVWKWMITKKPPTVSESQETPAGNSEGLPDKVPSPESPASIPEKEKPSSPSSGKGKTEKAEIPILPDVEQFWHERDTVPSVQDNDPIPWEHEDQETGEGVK
# FBW7 activator = activators of human E3 ligase FBW7; Q969H0; AlphaScreen FBW7–phospho-cyclin E peptide binding, activator screen; normalized activity (activation), % at 26.1 µM; actives 0.13% (n = 650,000); in the data active = normalized activity above about 1.9%;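 note: purified mutant Fbw7 with reduced substrate affinity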
# TEAD-YAP block = TEAD-YAP interaction inhibition | HEK-TIYL cells, TEAD-Gal4/YAP UAS-luciferase luminescence | inhibition, % at 9.12 µM | actives 1.4% (n = 640,000) | AID 1259422; in the data active = inhibition above about 32%
# Hits are given with their value; . = inactive. An excerpt weighted towards active compounds, which were near 3.5% of everything screened.
SMILES,MITF primary,GPR151 activ,FBW7 activator,TEAD-YAP block
COc1cc(NC(=O)c2cccc(N3CCN(Cc4ccc5c(c4)OCO5)CC3)n2)cc(OC)c1OC,.,.,.,37
COc1cccc(C2C=C(c3cccc(Br)c3)Nc3nnnn32)c1 (centres undefined),.,.,.,49.0
O=C(Cn1cnc2ccccc2c1=O)NCCC(=O)NC1CCCCC1,.,.,.,.
COc1ccc2nc(NC(=O)c3sc4nc(C)cc(C)c4c3N)sc2c1,.,.,.,35.3
Fc1cccc(Oc2ncnc3c2cnn3-c2cccc(Cl)c2)c1,.,.,.,.
CCN(CC)c1ncnc2c1sc1nc(N3CCOCC3)c3c(c12)CCCC3,.,.,.,.
COc1cccc(/C=N/n2c(C)cc(C)c(C#N)c2=O)c1O,.,.,.,.
O=C(c1ccco1)N1CCN(c2ncc(-c3cccnc3)n3ccnc23)CC1,.,.,2.3,.
CCc1ccc(C2=CC(c3cc(OC)ccc3OC)n3ncnc3N2)cc1 (centres undefined),.,.,.,51
NC(=O)COc1ccc(S(=O)(=O)N2CCCC2)cc1Cl,.,.,.,.
C=CCn1cc(/C=c2\sc3n(c2=O)C(c2ccc(Cl)cc2)C(C(=O)OCC)=C(C)N=3)c2ccccc21 (centres undefined),.,.,.,.
CCc1cccc2c(/C=N/NC(=O)c3n[nH]c(=O)c4ccccc34)c[nH]c12,.,.,.,47
O=C(CN1C(=O)c2ccccc2S1(=O)=O)c1ccccc1,.,.,.,53.9
COc1cccc(/C=N/NC(=O)CSc2cc(C)nc3ccc(C)cc23)c1O,.,.,.,44
CCOCCCn1c(=S)[nH]c2cc(C(=O)N3CCN(Cc4ccc5c(c4)OCO5)CC3)ccc2c1=O,.,.,.,43.0
CCOC(=O)N1CCc2c(sc(NC(=O)Cc3ccccc3)c2C(N)=O)C1,.,.,.,.
O=C(COc1ccccc1)N1CCN(c2ccc(Nc3ccncc3)nn2)CC1,.,.,2.0,.
CC(C)(C)c1csc(NC(=O)c2cccc(F)c2)n1,.,.,.,.
O=C(Nc1ccc2c(c1)oc1ccccc12)c1cc([N+](=O)[O-])ccc1Br,.,.,.,33
CCOC(=O)C1=C(C)N=c2s/c(=C/c3ccccc3F)c(=O)n2C1c1cccc([N+](=O)[O-])c1 (centres undefined),.,.,.,.
O=C(NCC1CCCO1)c1ccc2c(=O)n(CC3CCCO3)c(SCC(=O)N3CCN(c4ccccc4)CC3)nc2c1 (centres undefined),.,.,.,32
CC1Cc2ccccc2N1CC(=O)Nc1sc2c(c1C#N)CCC2 (centres undefined),.,.,.,38.3
Nc1ccc(OC(F)(F)C(F)F)c(N)c1,.,.,.,.
COc1cc(C2C(C#N)=C(N)N(c3ccc(C)cc3)C3=C2C(=O)CC(C)(C)C3)cc(OC)c1OC (centres undefined),.,.,.,54.1
Cn1cccc1CN1CCN(Cc2ccc(Br)cc2)CC1,.,.,.,.
SMILES,MITF primary,GPR151 activ,FBW7 activator,TEAD-YAP block
Cc1cnc(Nc2ccc(N3CCOCC3)cc2)nc1NCCN1CCOCC1,.,.,.,.
COc1cc(OC)cc(-c2nc(-c3ccccc3)no2)c1,.,.,.,.
COc1cc(Nc2nc(Nc3cc(OC)c(OC)c(OC)c3)c3ncn(-c4ccsc4)c3n2)cc(OC)c1OC,.,.,.,50
O=C(COc1ccc2c(c1)CCC2)Nc1nccs1,.,.,.,74
CCCCC(C(=O)OCC)(C(=O)OCC)c1cc(Nc2ccc(C)cc2)c2c3c(onc13)-c1ccccc1C2=O,55,.,.,.
COc1ccc(OC)c(-n2c(=S)[nH]c3cc(C(=O)Nc4ccc(F)cc4)ccc3c2=O)c1,.,.,.,.
CC(C)(C)C1CCC(OC(=O)Nc2ccc3ccccc3c2)CC1 (centres undefined),.,.,.,79.7
O=C1CCCN1CCCNc1nc(N2CCN(c3ccccn3)CC2)nc2c1ncn2CCN1CCCC1=O,.,.,.,.
Cc1cc(C)n(Cc2cccc(C(=O)N/N=C/c3ccc(O)cc3O)c2)n1,.,.,.,.
CC(=O)Nc1ccc(NC(=O)c2cccc(-c3cccc(N)c3)n2)cc1,.,.,.,.
Oc1c(C(c2ccc(F)cc2)N2CCOCC2)ccc2cccnc12 (centres undefined),.,.,.,76
Cc1c(/C=C/C(=O)c2ccc(O)cc2)cnn1C,.,.,.,51
COC(=O)c1cccc(NC(=O)COc2ccc(C)cc2Br)c1,.,.,.,91
NC(=O)c1c(NC(=O)c2nc3ccccc3s2)sc2c1CCCCC2,.,.,.,62
Cn1ncc(Cl)c1C(=O)Nc1ccc2nc(NC(=O)C3CCCCC3)sc2c1,.,.,.,57.3
COc1cccc(/C=N/NC(=O)C(=O)NCc2cccnc2)c1O,61,.,.,.
CC(C)n1cnc2c(NCc3cccc(C(F)(F)F)c3)nc(Nc3cccc(N(C)C)c3)nc21,.,.,.,.
O=C(c1cc(F)cc(F)c1)N1CCc2c(nc(N3CCCC3)[nH]c2=O)C1,.,.,.,.
CCOc1ccc(C(=O)Nc2ccc(OCC(=O)O)cc2)cc1,.,.,.,48
CC(NC1CCN(c2cccc(NC(=O)c3ccncc3)c2)CC1)c1ccc(Cl)cc1 (centres undefined),.,.,.,36
COc1ccc2c(CNC3CCCC3)c(C(=O)O)n(Cc3ccc(C)cc3)c2c1,.,.,.,.
CCOC(=O)c1sc(NC(=O)c2cc([N+](=O)[O-])ccc2Sc2nnnn2C)cc1C,.,.,.,.
CCCCCCCC1CCc2nc(-c3ccc(F)cc3)ccc2C1 (centres undefined),.,.,.,.
CC(C)C(=O)N1CCCC(c2nnc(-c3ccccc3F)s2)C1 (centres undefined),.,.,.,93
c1ccc(-c2nc3ccccc3s2)cc1,.,.,.,.
SMILES,MITF primary,GPR151 activ,FBW7 activator,TEAD-YAP block
Cc1ccc(SCCNC(=O)CCl)cc1,.,.,.,42.8
COc1ccc(CCNc2nc(-c3cccc(N)c3)ncc2C)cc1,.,.,.,44.4
CCn1cc(Br)c(C(=O)OCC23COC(c4ccc(OC)cc4)C(C(C)=CC2C)C3C)n1 (centres undefined),.,.,.,.
COc1ccc(S(=O)(=O)N2CCC(C)CC2)cc1OC,.,.,.,.
COc1cccc(/C=N/NC(=O)c2cc(-c3ccc(C)cc3)n[nH]2)c1O,62,.,.,79
O=C(NCCc1ccccc1)c1ccccc1Br,.,.,.,34
COc1ccc2c(c1)CC(C(=O)Nc1ccc(-c3cn[nH]c3C)cc1OCCO)CO2 (centres undefined),.,.,.,55.5
O=C(O)[C@@H]1C[C@@H]1C(=O)N1CCOC12CCCCC2,.,.,.,.
O=C(N/N=C/c1ccc(O)cc1O)c1ccc(-c2ccccc2)cc1,.,.,.,45.0
CC(=O)Nc1cccc(NC(=S)Nc2ccc(S(N)(=O)=O)cc2)c1,.,.,.,.
CCCN1CCN(c2cc(NCCO)c3c4c(onc24)-c2ccccc2C3=O)CC1,.,.,.,.
Fc1ccccc1C1CC(c2ccccc2)=NN1c1ccccc1 (centres undefined),.,.,3.3,.
OCCNc1nc(N2CCN(c3ccccn3)CC2)nc2c1ncn2-c1ccccc1,.,.,.,42.5
Cc1ccc([N+](=O)[O-])cc1N=CC1=C(O)CC(C)(C)CC1=O,.,.,.,.
Cn1ncc(NC(=S)Nc2ccc(F)c(Cl)c2)c1C(N)=O,.,.,.,.
COc1ccc2c(c1)CC(c1cnc3ccc(-c4cn[nH]c4)cc3n1)CO2 (centres undefined),.,.,.,32.6
O=C(Nc1ccccc1OC(F)F)c1ccc(F)cc1,.,.,.,.
COc1ccc(Br)cc1/C=N/Nc1nnc2c(n1)[nH]c1ccccc12,.,.,2.1,.

# Source: PubChem (The Scripps Research Institute Molecular Screening Center)
